Assay results reported in the supplement of paper PMC12282887.
± gives the standard deviation of the averaged measurements.

Legend:
Assay in all cases: promoter activity interaction Z-score (Lux/OD deviation from empty-vector control); higher = stronger promoter induction by the compound
[1] = tested on: E. coli BW25113 acrABp lux reporter
In short: (§1)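 In 384-well plates, 40 µl LB Lennox cultures of E. coli BW25113 with low-copy luxCDABE promoter reporters grew at 37°C. Optical density at 600 nm and light output were recorded every 30 min for 12 h, with windows of 0–8 h for wild type and 1–9 h for deletion strains, and wells under 10% of the median growth value were left out. Each value is a Z-transformed residual of growth-normalised luminescence fitted against a control.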

[2] = tested on: E. coli BW25113 micFp lux reporter
In short: as §1

[3] = tested on: E. coli BW25113 ompFp lux reporter
In short: as §1

[4] = tested on: E. coli BW25113 robp lux reporter
In short: as §1

[5] = tested on: E. coli BW25113 soxSp lux reporter
In short: as §1

[6] = tested on: E. coli BW25113 tolCp lux reporter
In short: as §1

[7] = 17.8 µg/ml, genetic background: wild type
[8] = 17.8 µg/ml, genetic background: ΔmarA
[9] = 17.8 µg/ml, genetic background: Δrob
[10] = 17.8 µg/ml, genetic background: ΔsoxS
[11] = 35.7 µg/ml, genetic background: wild type
[12] = 35.7 µg/ml, genetic background: ΔmarA
[13] = 35.7 µg/ml, genetic background: Δrob
[14] = 35.7 µg/ml, genetic background: ΔsoxS
[15] = 71.3 µg/ml, genetic background: wild type
[16] = 71.3 µg/ml, genetic background: ΔmarA
[17] = 71.3 µg/ml, genetic background: Δrob
[18] = 71.3 µg/ml, genetic background: ΔsoxS
[19] = 142.7 µg/ml, genetic background: wild type
[20] = 142.7 µg/ml, genetic background: ΔmarA
[21] = 142.7 µg/ml, genetic background: Δrob
[22] = 142.7 µg/ml, genetic background: ΔsoxS

O=C(/C=C/C=C/c1ccc2c(c1)OCO2)N1CCCCC1 [Piperine]
promoter activity interaction Z-score [1, 7]: 0.246 ± 0.24 | promoter activity interaction Z-score [1, 8]: 2.16 ± 0.78 | promoter activity interaction Z-score [1, 9]: -0.45 ± 0.37 | promoter activity interaction Z-score [1, 10]: -0.228 ± 0.025 | promoter activity interaction Z-score [1, 11]: -0.267 ± 0.27 | promoter activity interaction Z-score [1, 12]: -0.218 ± 0.58 | promoter activity interaction Z-score [1, 13]: -0.35 ± 0.11 | promoter activity interaction Z-score [1, 14]: -0.339 ± 0.26 | promoter activity interaction Z-score [1, 15]: 0.114 ± 0.35 | promoter activity interaction Z-score [1, 16]: 1.19 ± 0.28 | promoter activity interaction Z-score [1, 17]: -0.349 ± 0.35 | promoter activity interaction Z-score [1, 18]: -0.246 ± 0.6 | promoter activity interaction Z-score [1, 19]: -0.023 ± 0.22 | promoter activity interaction Z-score [1, 20]: 0.484 ± 0.7 | promoter activity interaction Z-score [1, 21]: -0.275 ± 0.24 | promoter activity interaction Z-score [1, 22]: 0.0345 ± 0.17 | promoter activity interaction Z-score [2, 7]: 0.0366 ± 0.31 | promoter activity interaction Z-score [2, 8]: -0.191 ± 0.14 | promoter activity interaction Z-score [2, 9]: 0.0158 ± 0.19 | promoter activity interaction Z-score [2, 10]: -0.381 ± 0.062 | promoter activity interaction Z-score [2, 11]: -0.332 ± 0.016 | promoter activity interaction Z-score [2, 12]: -0.0943 ± 0.12 | promoter activity interaction Z-score [2, 13]: 0.0827 ± 0.3 | promoter activity interaction Z-score [2, 14]: -0.204 ± 0.038 | promoter activity interaction Z-score [2, 15]: 0.0474 ± 0.091 | promoter activity interaction Z-score [2, 16]: -0.151 ± 0.15 | promoter activity interaction Z-score [2, 17]: -0.00444 ± 0.34 | promoter activity interaction Z-score [2, 18]: -0.417 ± 0.16 | promoter activity interaction Z-score [2, 19]: 0.0188 ± 0.37 | promoter activity interaction Z-score [2, 20]: 0.0457 ± 0.14 | promoter activity interaction Z-score [2, 21]: -0.043 ± 0.02 | promoter activity interaction Z-score [2, 22]: -0.135 ± 0.14 | promoter activity interaction Z-score [3, 7]: -0.0829 ± 0.54 | promoter activity interaction Z-score [3, 8]: -1.35 ± 0.34 | promoter activity interaction Z-score [3, 9]: -0.822 ± 0.25 | promoter activity interaction Z-score [3, 10]: -0.433 ± 0.063 | promoter activity interaction Z-score [3, 11]: -0.415 ± 0.064 | promoter activity interaction Z-score [3, 12]: -1.08 ± 0.24 | promoter activity interaction Z-score [3, 13]: -0.634 ± 0.12 | promoter activity interaction Z-score [3, 14]: -0.567 ± 0.14 | promoter activity interaction Z-score [3, 15]: -0.476 ± 0.17 | promoter activity interaction Z-score [3, 16]: -1.71 ± 0.16 | promoter activity interaction Z-score [3, 17]: -0.778 ± 0.1 | promoter activity interaction Z-score [3, 18]: -1.09 ± 0.28 | promoter activity interaction Z-score [3, 19]: -0.342 ± 0.011 | promoter activity interaction Z-score [3, 20]: -0.966 ± 0.094 | promoter activity interaction Z-score [3, 21]: -0.486 ± 0.29 | promoter activity interaction Z-score [3, 22]: -0.548 ± 0.51 | promoter activity interaction Z-score [4, 7]: 0.172 ± 0.75 | promoter activity interaction Z-score [4, 8]: -0.36 ± 0.095 | promoter activity interaction Z-score [4, 9]: 0.172 ± 1.4 | promoter activity interaction Z-score [4, 10]: -0.316 ± 0.4 | promoter activity interaction Z-score [4, 11]: 0.097 ± 0.42 | promoter activity interaction Z-score [4, 12]: -1.12 ± 0.12 | promoter activity interaction Z-score [4, 13]: -0.276 ± 0.084 | promoter activity interaction Z-score [4, 14]: -0.113 ± 0.51 | promoter activity interaction Z-score [4, 15]: -0.241 ± 0.27 | promoter activity interaction Z-score [4, 16]: -0.584 ± 0.63 | promoter activity interaction Z-score [4, 17]: 0.349 ± 1.6 | promoter activity interaction Z-score [4, 18]: -0.312 ± 0.18 | promoter activity interaction Z-score [4, 19]: 1.83 ± 1.8 | promoter activity interaction Z-score [4, 20]: 0.000795 ± 0.15 | promoter activity interaction Z-score [4, 21]: 0.186 ± 0.23 | promoter activity interaction Z-score [4, 22]: 0.201 ± 0.43 | promoter activity interaction Z-score [5, 7]: 0.109 ± 0.15 | promoter activity interaction Z-score [5, 8]: -0.193 ± 0.12 | promoter activity interaction Z-score [5, 9]: 0.0591 ± 0.33 | promoter activity interaction Z-score [5, 10]: -0.222 ± 0.045 | promoter activity interaction Z-score [5, 11]: -0.168 ± 0.034 | promoter activity interaction Z-score [5, 12]: -0.0932 ± 0.073 | promoter activity interaction Z-score [5, 13]: 0.0518 ± 0.4 | promoter activity interaction Z-score [5, 14]: -0.0694 ± 0.036 | promoter activity interaction Z-score [5, 15]: 0.0967 ± 0.17 | promoter activity interaction Z-score [5, 16]: -0.245 ± 0.091 | promoter activity interaction Z-score [5, 17]: 0.0476 ± 0.29 | promoter activity interaction Z-score [5, 18]: -0.421 ± 0.13 | promoter activity interaction Z-score [5, 19]: -0.0465 ± 0.24 | promoter activity interaction Z-score [5, 20]: -0.324 ± 0.079 | promoter activity interaction Z-score [5, 21]: -0.0385 ± 0.2 | promoter activity interaction Z-score [5, 22]: -0.403 ± 0.12 | promoter activity interaction Z-score [6, 7]: 0.553 ± 0.54 | promoter activity interaction Z-score [6, 8]: 0.188 ± 1.3 | promoter activity interaction Z-score [6, 9]: 0.472 ± 2.8 | promoter activity interaction Z-score [6, 10]: -0.947 ± 0.95 | promoter activity interaction Z-score [6, 11]: 0.236 ± 0.38 | promoter activity interaction Z-score [6, 12]: -0.452 ± 0.27 | promoter activity interaction Z-score [6, 13]: -0.598 ± 1.4 | promoter activity interaction Z-score [6, 14]: -0.521 ± 0.018 | promoter activity interaction Z-score [6, 15]: 0.515 ± 0.49 | promoter activity interaction Z-score [6, 16]: -0.357 ± 0.42 | promoter activity interaction Z-score [6, 17]: -0.0523 ± 0.77 | promoter activity interaction Z-score [6, 18]: 0.108 ± 1.1 | promoter activity interaction Z-score [6, 19]: 0.274 ± 0.22 | promoter activity interaction Z-score [6, 20]: 0.331 ± 2.3 | promoter activity interaction Z-score [6, 21]: -0.437 ± 0.62 | promoter activity interaction Z-score [6, 22]: -0.524 ± 0.86
